MPTP inh – mitochondrial permeability transition pore inhibitors, primary screen, biochemical, isolated mouse mitochondria, absorbance. 360,000 compounds, 1.4% hits. Ca2+ swelling absorbance, 30 min. inhibition, % at 10 µM;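 active = inhibition of 50% or more, scaled per plate between neutral and stimulator controls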;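 note: 0% = DMSO wells given calcium and 100% = 1 mM EGTA wells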
NR3A LBD binder – binders of NR3A ligand-binding domain, primary screen, biophysical, differential scanning fluorimetry, uHTS; 340,000 compounds, 2.5% hits; AID 1259313, 2017; Tm shift relative to glycine control, % at 25 µM; Glutamate receptor ionotropic, NMDA 3A (GRIN3A) ligand-binding domain; NR3A LBD differential scanning fluorimetry, Tm shift; 0% = protein alone, 100% = glycine-bound protein;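 active = melting temperature shift of at least 10% of the positive control shift, at one fixed dose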
Gli-Sufu antag – Gli-Sufu pathway antagonists, primary screen, luciferase luminescence, Sufu-KO-LIGHT cells, uHTS; Sufu-KO-LIGHT fibroblasts, Gli luciferase reporter luminescence; inhibition, % at 5 µM; 340,000 compounds, 0.74% hits; AID 588413, 2011;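 active = inhibition above about 55%, limit read from the data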;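 note: 0% = DMSO-treated cells and 100% = wells with medium but no cells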
CSC inhib – cancer stem cell viability inhibitors, primary screen, luminescence. cancer stem cell-like cells viability. inhibition, % at 7.5 µM. 300,000 compounds, 1.1% hits. AID 2717, 2010; in the data active = inhibition above about 75%; tested in HMLE shEcad cells
Mdm2 MdmX PPI – inhibitors of human Mdm2-MdmX association, primary screen, cell-based, luminescence, split luciferase, SaOS-2, uHTS. Protein Mdm4 (Homo sapiens) + E3 ubiquitin-protein ligase Mdm2 (Homo sapiens), …. SaOS-2 split-luciferase Mdm2/MdmX complementation. inhibition, % at 8 µM. 330,000 compounds, 3% hits;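 active = inhibition of at least 50% at 8 µM in the primary screen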
Beta cell apopt – inhibitors of cytokine-induced beta cell apoptosis, primary screen, luminescence | protection from apoptosis, % (no concentration beside the values) | 300,000 compounds, 0.8% hits | INS-1E cytokine-induced death, ATP luminescence, 48 h; percent of positive-control rescue, neutral wells zero | AID 435005, 2010;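 active = Every replicate reaches about 75%, or at least half do and their mean reaches it too, limit read from the data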;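 note: 0% = cytokine-treated negative control wells and 100% = positive control rescue; higher means more ATP so stronger rescue from cytokine killing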
Numbers without * were called inactive; / = no result shown. Only some compounds are listed: those with a hit (about 6.6% of all), similar ones and a draw of the others.

SMILES | MPTP inh | NR3A LBD binder | Gli-Sufu antag | CSC inhib | Mdm2 MdmX PPI | Beta cell apopt
CC(=O)c1c(C)[nH]c(C(=O)Nc2ccccc2N2CCOCC2)c1C | -2 | -1 | 8 | -18 | -5 | 2
CCOC(=O)COc1ccc(S(=O)(=O)Nc2ccc(C)cc2)cc1 | 2 | -1 | 4 | 4 | -16 | -6
Cc1ccccc1NC(c1cccc(Cl)c1)c1nnnn1C1CCCCC1 (stereo unspecified) | 1 | 13* | -14 | -3 | 21 | -3
CCOC(=O)CNC(=O)CSc1nc(-c2ccc(C)cc2)ns1 | -6 | 1 | -18 | -4 | -5 | -2
CC(C)=CCc1c(-c2ccc(O)cc2O)oc2cc3c(c(O)c2c1=O)C=CC(C)(C)O3 | / | 31* | 6 | -8 | 15 | 8
C=CCC(CC(O)COCCC)C(=O)NNC(=S)Nc1ccccc1 (stereo unspecified) | 4 | 10* | 2 | -9 | -5 | -2
O=c1cc(-c2ccc(O)cc2)oc2cc(O)cc(O)c12 | 1 | 17* | -2 | 21 | -25 | /
CCN(CC)CC(=O)Nc1ccc2c(c1)N(C(=O)CN(CC)CC)c1ccccc1CC2 | 0 | -1 | 8 | -2 | 45 | -2
CCN(CC)CCNC(=O)c1ccc(NC(=O)COc2ccc3c(c2)CCC3)cc1 | -1 | 2 | -9 | / | 7 | -2
CC(C)NC(=O)NC(=O)COC(=O)/C=C/c1ccccc1[N+](=O)[O-] | 1 | -1 | 3 | -7 | 8 | -2
COc1cccc(C(=O)Nc2nc(-c3ccc4c(c3)OCO4)cs2)c1 | 1 | 25* | 0 | 16 | 12 | /
CC(=C/c1ccccc1)/C=N/NC(=O)c1ccc2nc[nH]c2c1 | 0 | 0 | -8 | 2 | -30 | 8
Cc1c(C)n(Cc2ccccc2)c2ccc(C(=O)NCCN3CCOCC3)cc12 | -1 | 0 | 5 | 22 | 23 | -2
CC(Sc1ccc(S(=O)(=O)N2CCCCC2)cn1)C(N)=O (stereo unspecified) | -1 | / | / | / | / | /
COc1ccc(CCN2C(=O)CSC2c2ccc(OC)c(OC)c2)cc1OC (stereo unspecified) | 8 | -1 | 23 | -6 | -41 | -1
CCN(CC)C(=O)[C@H]1C[C@H](CC(=O)NCCCOC)C(=O)N2CCc3c([nH]c4cc(-c5ccco5)ccc34)[C@]12C | 2 | 1 | 4 | / | 20 | /
CCn1cc(C(=O)NCc2ccc(C)cc2)c(=O)c2cc(S(=O)(=O)N(C)C)ccc21 | 0 | -2 | 11 | 1 | -12 | -2
c1ccc2c(-c3nn[nH]n3)cccc2c1 | -2 | 12* | -10 | 1 | 24 | -3
Cc1c(C(=O)Nc2ccc(F)c(F)c2)oc2ccc(S(=O)(=O)N3CCCCC3)cc12 | 26 | 31* | 0 | 4 | 16 | 14
O=C(COc1ccc(Cl)cc1)Nc1ccc(NC(=O)c2ccco2)cc1 | 2 | 17* | -30 | -4 | -10 | 2
O=C(Nc1ccccc1N1CCOCC1)c1cc(=O)[nH]c2ccccc12 | -1 | -3 | 3 | 4 | -18 | -4
Cc1nc2ccc(NC(=O)c3cccc(S(=O)(=O)N(C)c4ccccc4)c3)cc2s1 | 49 | 18* | 15 | 2 | 12 | 8
Cc1ccc(CNC(=O)/C=C/[C@H]2O[C@@H](n3cc(C)c(=O)[nH]c3=O)C[C@@H]2O)o1 | -2 | / | / | / | / | /
Cc1cc(=O)[nH]c(N/N=C/c2ccc(-c3ccc(F)cc3)o2)n1 | -2 | -5 | -23 | 75* | -4 | 55
O=C(NCc1ccc(F)cc1)c1cc(C2CCCCN2C(=O)c2ccc(Cl)cc2)on1 (stereo unspecified) | -1 | / | / | / | / | /
SMILES | MPTP inh | NR3A LBD binder | Gli-Sufu antag | CSC inhib | Mdm2 MdmX PPI | Beta cell apopt
Cc1c(C(=S)Nc2ccccc2)cnn1-c1ccccc1 | 1 | 15* | -41 | -4 | -33 | -8
OCCNCC(O)Cn1c2ccccc2c2ccccc21 (stereo unspecified) | -2 | 3 | -10 | 18 | 17 | 3
O=C(/C=C/c1ccccc1)Nc1cccc(C(=O)NCCc2ccccc2)c1 | 2 | 17* | -52 | / | / | /
O=S1(=O)c2c(Oc3cccc4ccccc34)cccc2OC(COCc2ccccc2)CN1C1CCCC1 (stereo unspecified) | -2 | 18* | 1 | / | / | /
O=[N+]([O-])c1cc(-c2cnc3ccccc3n2)ccc1Oc1ccc(Cl)cc1 | 5 | -14 | 5 | 77* | 7 | 5
CC1Cc2cc(/C(O)=C3/C(=O)C(=O)N(CCCn4ccnc4)C3c3ccc(F)cc3)ccc2O1 (stereo unspecified) | -3 | -1 | -10 | 5 | 17 | -4
COCCCNC(=O)c1cccc2c(-c3cccc(C(N)=O)c3)coc12 | -1 | / | / | / | / | /
CCOc1ccc(Nc2nnc(Cc3ccc(OC)cc3)c(=O)[nH]2)cc1 | 0 | -1 | 1 | 2 | 12 | -9
CCCCCCSc1cc(-c2nc3ccc(C)cn3c2NCc2ccccc2)ccc1OC | 14 | -31 | 26 | -7 | 23 | 117*
CC(C)(C)OC(=O)N1CCC[C@H]1C(=O)N/N=C/c1cccc2cccnc12 | 1 | 14* | 7 | 3 | 30 | -2
Cc1ccc(S(=O)(=O)Nc2ccc(NC(=O)Nc3ccc(F)cc3F)cc2)cc1 | 42 | 29* | -9 | 22 | 42 | 9
Cc1cccc(/C=N/NC(=O)c2ccc3c(c2)OCCO3)c1O | 1 | / | / | -20 | 15 | 94*
CCCCN(C(=O)CNC(=O)c1ccco1)C(C(=O)NC1CCCCC1)c1cccnc1 (stereo unspecified) | 3 | -2 | 13 | -18 | 5 | 2
COCC1CCCCN1C(=O)c1ccc(OC2CCN(CCc3ccccc3)CC2)cc1 (stereo unspecified) | 0 | -1 | 30 | 8 | 24 | -5
CC1CCCN(c2ccc(C(=O)NCc3ccc4c(c3)OCO4)cc2[N+](=O)[O-])C1 (stereo unspecified) | 7 | -8 | 0 | 15 | -10 | 6
COc1cc(-c2nc3ccc4ccccc4c3c3c2CCC3)ccc1O | 0 | -7 | -15 | 78* | 4 | 2
CCOC(=O)/C=C1/SCC(=O)N1CC(=O)Nc1ccc2c(c1)CCC2 | -2 | 0 | -5 | / | / | /
CCc1c(C)sc(NC(=S)N2CCN(CC)CC2)c1C(=O)OC | 1 | 0 | 16 | 53 | 29 | -4
C=C(C)C1CC=C(C)C(=NNC(=O)c2ccncc2)C1 (stereo unspecified) | -1 | 11* | 0 | / | / | /
C=C(NC(=O)C(=C)NC(=O)c1csc(C2=NC3c4csc(n4)C4NC(=O)c5csc(n5)C(C(C)(O)C(C)O)NC(=O)C5CSC(=N5)/C(=C/C)NC(=O)C(C(C)O)NC(=O)c5csc(n5)C3(CC2)NC(=O)C(C)NC(=O)C(=C)NC(=O)C(=C)NC(=O)C(C(C)C)NC2C=Cc3c(C(C)O)cc(nc3C2O)C(=O)OC4C)n1)C(N)=O (stereo unspecified) | -2 | 8 | 66* | / | / | /
O=C(Nc1ccc(Cl)cc1N1CCOCC1)C1CCCO1 (stereo unspecified) | 1 | -1 | 0 | -3 | -4 | -4
